KB-V1 MDR tox: kills drug-selected multidrug resistant KB-V1 cells. 3.4% of 400,000 active. KB-V1 MDR cells viability, CellTiter-Glo, 72 h. Potency, µM (titrated, usually from 46.1 µM), actives largely listed as cytotoxic; note: % is set by controls: 0 for no effect and ±100 for the full control effect; nearly all actives have a fitted effect of over 60% in size
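Compound-treated KB-V1 multidrug-resistant cells, 72 h, 37 degrees C; viability by CellTiter-Glo. Fitted qHTS curves give the values.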
PINK1 expr mod: modulators of PINK1 expression; Potency, µM (series often up to 76.6 µM), inactives show top-dose activation (PINK1 increase), usual class: activators; PINK1 immunofluorescence, high-content cytometry, 24 h; 0.2% of 410,000 active; AID 624263; active = well fitted activation curve with a large enough effect; inconclusive = small, poorly fitted or top-dose-only effect; cell line not stated here; note: % of control where 0% means no effect; nearly all actives have a fitted effect of over 65% in size
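Readout is PINK1 immunofluorescence, quantified alongside mitochondrial, cell and nuclear markers by laser-scanning microplate cytometry. Cells from a stable line were exposed to compound titrations (5 concentrations) for 24 hours, with CCCP controls.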
KB-3-1 tox: KB-3-1 parental cell cytotoxicity. Potency, µM (doses to about 46.1 µM), actives largely listed as cytotoxic. 1.4% of 400,000 active. AID 1347075. KB-3-1 viability, CellTiter-Glo ATP luminescence, 72 h; note: % is set by controls: 0 for no effect and ±100 for the full control effect; nearly all actives have a fitted effect of over 60% in size
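Multi-concentration cytotoxicity screen in KB-3-1 cells grown in DMEM lacking phenol red with 10% FBS. After 72 h at 37 °C with compound, ATP-dependent luminescence was recorded.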
ALOX12 inh: ALOX12 (human) lipoxygenase inhibition; P18054; purified 12hLO, xylenol orange hydroperoxide absorbance; Potency, µM (highest dose often 108 µM), without a hit: top-dose activity change, negative = inhibition, actives largely listed as inhibitors; 1.1% of 580,000 active; note: % is set by controls: 0 for no effect and ±100 for the full control effect
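Purified human 12hLO (150 nM final) in 25 mM Hepes, 0.01% Triton X-100, pH 7.0 was preincubated 15 min at room temperature with compound. Then 40 uM arachidonic acid was added, 30 min. Hydroperoxide was read by Fe-XO absorbance ratio 573/405 nm.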
MCF10A rereplic: inducers of DNA re-replication in MCF 10A breast cells | AID 624296 | MCF 10A DNA re-replication, Hoechst nuclear intensity, 48 h | 2.9% of 350,000 active | Potency, µM (top dose mostly 46.1 µM), for the others: at the top dose activity, positive = re-replication, actives largely listed as activators; note: % of control where 0% means no effect; nearly all actives have a fitted effect of over 50% in size
SW480 rerep: inducers of DNA re-replication in SW480 colon cancer cells | SW480 DNA re-replication, Hoechst DNA content imaging, 48 h | Potency, µM (series often up to 46.1 µM), inactives show at the top dose re-replication activation, usual class: activators | 1.8% of 340,000 active | AID 624297; note: % of control where 0% means no effect; nearly all actives have a fitted effect of over 55% in size
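Readout is total intensity of Hoechst-stained nuclei, excited at 405 nm and collected at 500-530 nm. Compound treatment lasted 48 hr at 37 C in 5% CO2 before staining.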
The depositor's hits bear a star; i = inactive; ? = inconclusive; nt = no result shown; ! = not confirmed by another sample; [ ] = dose if it differs, or a comment. This is a sample that favours compounds with a hit; in the whole collection about 5.8% have one here. Unless noted, calls come from the whole dose curve; as a rule, active = well fitted curve in the direction sought with a large enough effect; inconclusive = small, poorly fitted or top-dose-only effect, or another doubt; inactive = no such curve, though single readings can be large; an effect the other way counts as inactive or inconclusive. Potency is the fitted concentration of half-maximal effect.

SMILES	KB-V1 MDR tox	PINK1 expr mod	KB-3-1 tox	ALOX12 inh	MCF10A rereplic	SW480 rerep
CCCCCCSc1cc(-c2nc3cc(C)ccn3c2NC2CCCCC2)ccc1OC	i	?	?	-17%	?	-2%
O=C(O)CCCc1ccc2c(c1)CCc1ccccc1-2	2.1µM*	-1%	2.9µM*	3%	-5%	-4%
CCc1cccc2cc(C(=O)O)[nH]c12	nt	nt	nt	-36%	nt	nt
CCCCN(CC)S(=O)(=O)c1ccc(C(=O)Nc2nnc(CSC)o2)cc1	i	-1%	?	0%	?	?
O=C(CSc1ccc2c(c1)OCCO2)NCCc1ccc(Cl)cc1Cl	18µM*	4%	i	-34%	17%	-45%
O=C(NCC1COc2ccccc2O1)c1cccc(S(=O)(=O)N2CCCCC2)c1 (stereo unspecified)	i	0%	?	-1%	3%	3%
COc1cccc(CNC(=O)CCn2c(=O)c3cccn3c3cccnc32)c1	18µM*!	0%	i	10%	0%	?
Cc1ccc(NC(=O)CSc2nc3ccccc3c3nc4ccccc4n23)cc1	1.6µM*	13%[38.3 µM]	0.92µM*	5%	1.5µM*	0.65µM*
COCCCNCc1ccco1	nt	nt	nt	47%	nt	nt
Cc1ccc(-c2ccccc2)c(Oc2cccc(C#N)c2C#N)c1	nt	nt	nt	-1%	nt	nt
Cc1nn(-c2ccc(F)cc2)c(Cl)c1/C=C1\C(=O)Nc2ccccc21	13µM*	8%	?	-15%	8.2µM*	?
CC[N+](CC)(CC)CCOc1ccc(/C=C\c2ccccc2)cc1	nt	nt	nt	37%	nt	nt
Cc1cc(C)c(NC(=O)CSc2nnc(Cc3cccn3C)n2-c2ccc(F)cc2)c(C)c1	23µM*	-8%[38.3 µM]	i	3%	19%	0%
COC(=O)Cc1c(C)c2ccc(OCc3cccc(Cl)c3)c(C)c2oc1=O	nt	nt	nt	-54%	nt	nt
COc1cccc(CNCc2ccc(OC)cc2OC)c1	i	-1%	i	?	8%	0%
CCCCN(CCCC)c1nc2ccccc2nc1NS(=O)(=O)c1ccc(NC(C)=O)cc1	i	2%	i	-1%	12µM*	21µM*
Cc1oc(-c2nc(C#N)c(NCc3ccco3)o2)cc1S(=O)(=O)N1CCCC1	nt	nt	nt	28%	nt	nt
Cc1ccc(Cn2c(=N)c(C(=O)NCCN3CCOCC3)cc3c(=O)n4ccccc4nc32)cc1	i	4%	i	-14%	0.58µM*	?
O=C(NCc1ccccc1)C(c1ccc(F)cc1)N(Cc1cccs1)C(=O)c1cnccn1 (stereo unspecified)	i	2%	i	-22%	3%	3%
CCOC(=O)CSC1=C(C#N)C(c2ccccc2OCC)C(C#N)C(=O)N1 (stereo unspecified)	i	nt	i	?	?	18µM*
Cc1cccc2c(C(=O)N3CCN(c4ccccc4)CC3)cc(-c3ccncc3)nc12	3.7µM*	0%	4.1µM*	0%	7.3µM*	6.5µM*
CCNc1nc(NC(C)C)nc(N(C#N)C(C)C(=O)N(CC)CC)n1 (stereo unspecified)	i	0%	i	144%	3%	-13%
COc1ccc(C)cc1NC(=O)c1cc(=O)[nH]c2ccccc12	nt	nt	nt	-38%	nt	nt
Oc1ccccc1C=NNC(=S)Nc1ccc(F)cc1	i	12%	?	?	?	55%
O=C(O)CN1C(=O)/C(=C\C(Br)=C\c2ccccc2)SC1=S	?	10%	i	35µM*	12%	?
SMILES	KB-V1 MDR tox	PINK1 expr mod	KB-3-1 tox	ALOX12 inh	MCF10A rereplic	SW480 rerep
Cc1cccc(C)c1NC(=O)CN1CCN(C(=O)CNC(=O)c2ccc(-c3ccccc3)cc2)CC1	18µM*	4%	?	-11%	nt	nt
COC(=O)c1ccc(CN(C)Cc2cccs2)cc1	nt	nt	nt	12%	nt	nt
COc1ccc(C2C(=O)N(C3CCCCC3)CC(=O)N2C2CCCC2)cc1 (stereo unspecified)	2.6µM*	4%[38.3 µM]	i	3%	1%	9%
COc1ccc(-c2csc(NC(=O)c3c(C)noc3C)n2)cc1F	i	0%	i	-4%	17%	-10%
Clc1ccc2[nH]c3c(N4CCC5(CC4)OCCO5)ncnc3c2c1	16µM*	-1%	15µM*	nt	21µM*	?
COc1cccc(C(=O)N2CCC3(CC2)NC(=O)N(c2ccccc2)N3)c1	nt	nt	nt	6.3µM*	nt	nt
